HP1b binding inh: HTS for Inhibitors of HP1-beta Chromodomain Interactions with Methylated Histone Tails; AID 540317, 2011; Chromobox protein homolog 1 (Homo sapiens), P83916; hit rate 0.56% among 390,000; AlphaScreen HP1-beta / biotin-H3K9me3 peptide binding; Potency, µM (doses to about 114 µM), for inactives: at the top dose activity change, negative = inhibition, usual class: inhibitors; further: nearly all actives have a fitted effect of over 70% in size
Target sequence (P83916 whole entry, looked up): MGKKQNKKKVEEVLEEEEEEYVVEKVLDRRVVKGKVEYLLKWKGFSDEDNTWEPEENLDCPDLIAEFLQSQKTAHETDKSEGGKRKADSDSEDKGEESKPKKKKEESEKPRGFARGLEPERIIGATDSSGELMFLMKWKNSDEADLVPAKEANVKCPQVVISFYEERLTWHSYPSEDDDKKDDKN
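AlphaScreen: HP1-beta (50 nM) preformed 30 min with biotin-H3(1-18)K9me3 peptide (50 nM) in PBS pH 7.4, 0.01% Tween-20. Compound added for 30 min at RT, then streptavidin donor/nickel chelate acceptor beads (10 ug/mL) for 30 min.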
Sfp inh: qHTS Assay for Inhibitors of Bacillus subtilis Sfp phosphopantetheinyl transferase (PPTase). 4'-phosphopantetheinyl transferase ffp (Bacillus subtilis), Q9F4F7. Biochemical Sfp PPTase activity, qHTS. Potency, µM, without a hit: largest response in the series, negative = inhibition, usual class: inhibitors. hit rate 3.5% among 310,000;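 further: the enzyme is Sfp with the accession as filed and its product quenches rhodamine fluorescence; 0% = enzyme reaction without inhibitor and -100% = no enzyme wells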
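Fluorescence-quenching assay: 15 nM Sfp-PPTase preincubated 15 min at room temperature with compound, then 5 uM rhodamine-CoA and 12.5 uM BHQ-2-labelled YbbR peptide added. Fluorescence (ex 525/em 598 nm) read at start and after 30 min; difference gives rate.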
JMJD2A Tudor inh: qHTS Assay for Inhibitors of JMJD2A-Tudor Domain; Lysine-specific demethylase 4A (Homo sapiens), O75164; AlphaScreen JMJD2A-Tudor / H3K4me3 peptide binding; Potency, µM (series often up to 114 µM), without a hit: at the top dose activity change, negative = inhibition, hits mostly inhibitors; hit rate 4.4% among 390,000; AID 504339, 2011; further: on the % scale 0 is the no-effect control and ±100 the full control effect; nearly all actives have a fitted effect of over 50% in size
BAZ2B block: qHTS Assay for Inhibitors of BAZ2B; Bromodomain adjacent to zinc finger domain protein 2B (Homo sapiens), Q9UIF8; hit rate 4.4% among 360,000; AlphaScreen BAZ2B-H3K14Ac peptide displacement; AID 504333, 2011; Potency, µM (series often up to 114 µM), for inactives: at the top dose activity change, negative = inhibition, hits mostly inhibitors; further: on the % scale 0 is the no-effect control and ±100 the full control effect; nearly all actives have a fitted effect of over 60% in size
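In this displacement format the biotinylated H3(5-23) peptide acetylated at Lys14 serves as ligand at 50 nM, with BAZ2B at 50 nM in PBS pH 7.4 containing 0.01% Tween-20. Donor and acceptor beads are 10 ug/mL final.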
L3MBTL1 block: qHTS Assay for the Inhibitors of L3MBTL1; Lethal(3)malignant brain tumor-like protein 1 (Homo sapiens), Q9Y468; AlphaScreen L3MBTL1–H3K9me1 peptide binding; Potency, µM (top dose mostly 57.1 µM), for inactives: at the top dose activity, negative = inhibition, usual class: inhibitors; hit rate 0.66% among 230,000; AID 485360, 2010; further: on the % scale 0 is the no-effect control and ±100 the full control effect; nearly all actives have a fitted effect of over 60% in size
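L3MBTL1 50 nM + b-AHA-H3(1-15)K9me1 75 nM, 30 min RT; compound added, 30 min RT; streptavidin donor/Ni-chelate acceptor beads 10 ug/mL each final, 30 min RT dark; AlphaScreen read.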
G9a block: qHTS Assay for Inhibitors of Histone Lysine Methyltransferase G9a; G9a H3K9 monomethylation, AlphaScreen, 2 h; Potency, µM (top dose mostly 102 µM), for the others: at the highest dose activity, negative = inhibition, actives largely listed as inhibitors; hit rate 8.8% among 350,000; further: on the % scale 0 is the no-effect control and ±100 the full control effect; nearly all actives have a fitted effect of over 75% in size
Target sequence (Q96KQ7 913-1193 limits assumed): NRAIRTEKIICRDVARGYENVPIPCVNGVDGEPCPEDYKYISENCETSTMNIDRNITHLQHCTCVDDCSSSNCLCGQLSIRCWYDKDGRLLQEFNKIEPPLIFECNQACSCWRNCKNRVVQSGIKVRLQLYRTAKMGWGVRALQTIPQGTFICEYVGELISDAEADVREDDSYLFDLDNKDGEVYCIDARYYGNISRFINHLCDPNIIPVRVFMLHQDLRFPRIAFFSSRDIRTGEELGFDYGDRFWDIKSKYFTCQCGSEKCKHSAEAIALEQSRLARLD
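AlphaScreen read-out: biotin-H3K9 peptide (500 nM) methylation by 20 nM enzyme with 20 uM SAM, 2 h at room temperature after 15 min compound preincubation; anti-monomethyl H3K9 antibody plus donor/acceptor beads, 10 min dark.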
The depositor's hits bear a star; ? = inconclusive; . = no result shown; [ ] = another dose, or the depositor's remark. Hits are enriched below; roughly 12% of the tested compounds scored in any of these assays. The call rests on the fitted dose curve; in most records, active means well fitted curve in the direction sought with a large enough effect; inconclusive means small, poorly fitted or top-dose-only effect, or another doubt; inactive means no such curve, though single readings can be large; an effect the other way counts as inactive or inconclusive. Potency means the concentration at half of the fitted maximal effect.

SMILES	HP1b binding inh	Sfp inh	JMJD2A Tudor inh	BAZ2B block	L3MBTL1 block	G9a block
CCSc1ncc(Cl)c(C(=O)Nc2nc3ccc(Cl)cc3s2)n1	53.1%	.	1.0%	3.3%	.	-0.6%[59 µM]
Cc1cccc(C)c1NC(=O)CNC(=O)c1cccnc1	51.4%	10.3%	-3.8%	-13.5%	.	79.4µM*
CCOc1ccc(NC(=S)NNC(=S)Nc2cccc(C(F)(F)F)c2)cc1	-2.0%	35.5µM*	-24.5%	?	-9.7%	.
CCOc1cc(N2CCOCC2)c(OCC)cc1NS(=O)(=O)c1cc(NC(C)=O)ccc1OC	12.2%	-2.2%	-32.5%	70.8µM*	.	44.7µM*
COc1cc(C(=O)Nc2cccc(OCc3cc(=O)n4c(C)csc4n3)c2)cc(OC)c1OC	29.0%	.	-15.2%	-3.3%	.	-5.0%[59 µM]
CCOC(=O)C1=C(C)N(C[C@@H]2CC[C@@H](Cc3ccc(-c4ccccc4)cc3)O2)C(=O)NC1c1ccc(SCc2ccco2)c([N+](=O)[O-])c1 (some centres undefined)	-7.9%	.	39.8µM*	.	31.6µM*	.
N#C/C(=C/c1ccc(O)c(O)c1)c1nc2ccccc2[nH]1	?	-28.5%	28.2µM*	7.94µM*	.	11.2µM*
COc1ccccc1CN1CCCC2(CCN(S(=O)(=O)c3ccccc3)CC2)C1	.	12.8%	.	.	.	-3.0%[12.7 µM]
CCOc1ccc(C(=O)NCC(=O)N2CCc3ccccc3C2)cc1OCC	30.3%	1.6%	3.4%	12.8%	.	5.6%
Cc1cc(O)c(C(c2ccc(F)cc2)N2CCN(c3ccccc3)CC2)c(=O)n1Cc1ccco1 (centres undefined)	30.9%[57 µM]	.	-23.4%	-2.1%	.	?
CCOC(=O)CSc1nnc(CSc2nc(C)cc(C)n2)n1Cc1ccco1	33.9%	20µM*	-17.9%	-3.3%	.	?
C=CCc1cc(OC)ccc1OCCON1C(=O)CCC1=O	-8.8%	2.1%	-23.3%[11.4 µM]	?	0.1%	7.8%[59 µM]
O=C(CN1CCN(c2ccc(O)cc2)CC1)NC(=O)NCc1ccco1	?	39.8µM*	-13.1%[57.1 µM]	-36.1%	-23.8%	7.94µM*
Cc1cc(C(=O)C(C)Cl)c(C)n1Cc1ccco1 (centres undefined)	?	-7.9%	50.1µM*	?	-29.7%	?
CN(C)/C=C1\SC(=S)N(c2ccc(F)cc2)C1=O	-25.1%	-15.2%	-18.6%	-27.9%	.	63.1µM*
COc1cccc(/C=N\NC(=O)C2C(=O)NCC2c2ccccc2)c1O (centres undefined)	38.3%	16.9%	9.1%	-1.5%	12.6%	23.9%[59 µM]
CCCn1c(N)c(C(=O)CSc2nnc(-c3cccs3)n2C2CC2)c(=O)[nH]c1=O	14.9%	.	-4.9%	.	0.5%	.
Cn1c(O)c(/C=C2\C=Nc3ccccc32)sc1=Nc1ccc(C(=O)O)cc1	20.6%	-1.7%	-33.7%	50.1µM*	.	35.5µM*
O=C(CCCn1cc([N+](=O)[O-])cn1)N1CCCCC1	35.3%	19.8%	1.5%	-3.6%	9.4%	26.9%[12.7 µM]
COc1cc2ccccc2cc1C(=O)N(CCN(C)C)c1nc2c(C)cccc2s1	10.9%	?	?	?	.	12.6µM*
CC(=O)Nc1ccc(NC(=O)CCC(=O)c2ccc(C)cc2)cc1	51.6%	.	-2.2%	2.7%	.	7.8%[59 µM]
O=C(Nc1nnc(S(=O)(=O)N2CCCCC2)s1)c1cccc(Br)c1	39.7%	5.9%	-28.5%	-10.5%	?	-37.6%
Cc1ccc(-c2nc(S(=O)(=O)c3ccc(C)cc3)c(N(C)C)o2)cc1	-12.3%	?	?	?	.	10µM*
CSc1cccc(NS(=O)(=O)c2ccc3[nH]cc(C(=O)N4CCCCCC4)c(=O)c3c2)c1	22.1%	.	-25.7%	.	.	?
O=C(CSc1nc2c(c(=O)n1-c1ccccc1)SCC2)N1CCN(c2ccccc2)CC1	2.9%	-16.6%	?	-6.5%	-1.8%	44.7µM*
SMILES	HP1b binding inh	Sfp inh	JMJD2A Tudor inh	BAZ2B block	L3MBTL1 block	G9a block
CCN(CC)CCNC(=O)c1ccc(NC(=O)CC(NC(=O)c2ccccc2Cl)c2ccccc2)cc1 (centres undefined)	4.3%	5.4%	-11.8%	-9.5%	.	24.3%
CCOc1ccc(CCNC(=O)c2ccc(CSCc3ccccc3C)o2)cc1OCC	41.0%	.	-22.6%	12.6%	.	?
CCNc1ncc2nc(CCc3ccccc3)c(=O)n(Cc3cccc(OC)c3)c2n1	.	0.4%	.	.	.	8.3%[0.501 µM]
CCC1CN(C(=O)N2CCC(C(=O)NCCc3ccccc3C)CC2)c2ccccc2O1 (centres undefined)	10.8%	.	-24.3%	79.4µM*	.	?
O=C(CSc1nnc(NC(=O)C2CC2)s1)Nc1ccc(F)cc1F	37.8%	2.6%	-2.2%	-1.4%	.	26.7%
Cc1onc(-c2ccccc2)c1C(=O)NNC(=O)c1ccccc1Br	46.7%	.	-7.4%	-1.8%	-1.2%	-9.3%[2.33 µM]
CCOc1ccc(Br)cc1S(=O)(=O)NC1CCCC1	17.8%	.	-7.5%	0.6%	2.2%	2.7%[59 µM]
CN(C)NC(=S)NC1CCS(=O)(=O)C1 (centres undefined)	9.8%	79.4µM*	31.6µM*	-16.3%	-2.5%	50.1µM*
CCOc1cccc(-c2c(C(=O)N/N=C/c3cccs3)nnn2-c2nonc2N)c1	28.2%	10.4%	-22.9%	16.4%	.	.
COc1cc(C)c(CN2CCN(S(=O)(=O)c3ccc(Cl)s3)CC2)cc1OC	6.6%	.	-35.6%	-34.2%	-18.8%	5.3%[2.33 µM]
O=[N+]([O-])c1cccc(N/N=C/c2cc([N+](=O)[O-])ccc2O)c1	7.0%	-0.6%	-7.6%	-24.2%	-8.6%	-5.2%
CC(C)[C@H](NC(=O)[C@@H]1CSC2c3ccccc3C(=O)N21)C(=O)NCc1ccco1 (some centres undefined)	25.0%	?	-23.5%	-37.5%	.	.
Cc1ccc(N=Nc2c(O)[nH]c3ccc(F)cc23)cc1	9.6%	?	-2.4%	-29.8%	-7.2%	20µM*
O=[N+]([O-])c1cccc(-c2nc3ccc([N+](=O)[O-])cc3[nH]2)c1	-2.5%	9.2%	20µM*	6.8%	?	79.4µM*
Cc1ccc(-n2c(-c3ccco3)n[nH]c2=S)cc1	-17.1%	79.4µM*	22.4µM*	-12.5%	11.4%	.
COc1ccccc1NC(=O)CSc1nnc(-c2ccccn2)o1	32.2%	12.1%	-19.1%	-25.8%	.	7.9%
O=C(CCc1nnc2ccc(NCc3ccco3)nn12)N1CCCCC1	14.2%	4.2%	-17.9%	?	.	?
CS(=O)(=O)N(Cc1ccccc1Cl)c1ccc(C(=O)NCc2ccccn2)cc1	30.5%	14.8%	-25.3%	-33.0%	-0.7%	28.5%[59 µM]
